# D2 PAM-1 – Beta-Arrestin HTS for Positive Allosteric Modulators of the Human D2 Dopamine Receptor: Potentiators. actives 0.23% (n = 360,000). potentiation, % (test concentration not listed). DiscoveRx D2 beta-arrestin cells, luminescence, 90 min; 100% = 57 uM dopamine signal. AID 624464, 2012; in the data active = potentiation above about 50%
# Target sequence (P14416 whole entry, looked up): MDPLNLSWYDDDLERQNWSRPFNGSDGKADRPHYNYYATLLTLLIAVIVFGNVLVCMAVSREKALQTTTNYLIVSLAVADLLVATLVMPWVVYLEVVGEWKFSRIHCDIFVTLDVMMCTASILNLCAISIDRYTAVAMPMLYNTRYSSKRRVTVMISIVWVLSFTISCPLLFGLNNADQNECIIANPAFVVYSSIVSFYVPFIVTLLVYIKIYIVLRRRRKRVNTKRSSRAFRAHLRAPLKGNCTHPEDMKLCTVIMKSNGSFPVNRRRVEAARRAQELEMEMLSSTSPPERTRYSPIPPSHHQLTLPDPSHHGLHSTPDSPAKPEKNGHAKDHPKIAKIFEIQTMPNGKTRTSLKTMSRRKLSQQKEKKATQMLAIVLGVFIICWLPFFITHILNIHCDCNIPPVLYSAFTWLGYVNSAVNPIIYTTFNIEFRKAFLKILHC
#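 PathHunter beta-arrestin assay in DiscoveRx D2 cells. Compounds were added with an EC20 of dopamine (50 nM final) for 90 min at 37 deg C. Luminescence was read 1 h after detection reagent, with 57 uM dopamine as the EC100 control.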
# D2 ag-1 – Beta-Arrestin HTS for Positive Allosteric Modulators of the Human D2 Dopamine Receptor: Agonists | DiscoveRx PathHunter D2 beta-arrestin, luminescence, 90 min; 100% = 57 uM dopamine signal | activation, % (test concentration not listed) | actives 0.084% (n = 360,000) | AID 624465, 2012; in the data active = activation above about 40%
#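 Agonist mode: compounds alone added to overnight-plated D2 PathHunter cells for 90 min at 37 C, with 57 uM final dopamine (EC100) defining full response. Beta-arrestin recruitment detected by chemiluminescent reagent, read after 1 h at ambient temperature.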
# D2 ag-2 – HTS Assay for Allosteric Agonists of the Human D2 Dopamine Receptor: Primary Screen for Agonists; HEK293 T-REx D2 cells, calcium flux agonist mode; activation, % at 2 µM; D(2) dopamine receptor (Homo sapiens), P14416; AID 485358, 2010; actives 0.53% (n = 340,000);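 active = activation over 3 SD above normal in the single-dose calcium agonist read, cut at about 30% in these data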
#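 HEK293 Trex D2 cells, tetracycline-induced, o/n 30 C 5% CO2; no-wash Ca dye, RT 30–90 min; 10-cycle baseline, 23 nl cpd added, kinetic Ca read 180 s; agonist hits = positive Ca response.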
# D2 PAM-2 – HTS Assay for Positive Allosteric Modulators of the Human D2 Dopamine Receptor: Primary Screen for Potentiators | actives 0.34% (n = 340,000) | HEK293 T-REx D2, calcium flux, EC20 dopamine potentiation | D(2) dopamine receptor (Homo sapiens), P14416 | potentiation, % at 10 µM;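 active = potentiation over 3 SD above the plate norm, cut at about 30% in these data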
#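 Tetracycline-induced Hek293 Trex D2 cells, force-coupled to calcium, loaded with no-wash calcium dye. Compound added with 180 s kinetic read for agonism, then EC20 dopamine and a further 180 s read for potentiation.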
# D2 antag – HTS Assay for Allosteric Antagonists of the Human D2 Dopamine Receptor: Primary Screen for Antagonists. D(2) dopamine receptor (Homo sapiens), P14416. HEK293 TREx D2 cells, calcium flux, dopamine EC80. inhibition, % at 10 µM. actives 2% (n = 340,000). AID 485344, 2010; in the data active = inhibition above about 30%; inactive = below that, where a call was filed
#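 In this primary screen, negative modulation is detected by tracking calcium flux after an EC80 dopamine challenge in inducible HEK293 T-REx D2 cells preexposed to test compound for 180 s.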
# Numbers stand for hits; . = inactive; ? = inconclusive; / = not tested or not shown; ! = not active in a repeat. Only some compounds are listed: those with a hit (about 2.4% of all), similar ones and a draw of the others.
SMILES,D2 PAM-1,D2 ag-1,D2 ag-2,D2 PAM-2,D2 antag
COCC(=O)N1c2nc(C(C)C)nn2C2(CCCCC2)[C@@H]2CCCC[C@@H]21,/,/,.,.,/
COc1ccccc1CNS(=O)(=O)c1c(C(=O)N2CCCC2)c(C)n(C)c1C,.,.,.,.,.
CC(C)CNC(=S)Nc1ccccc1F,.,.,.,33.8,.
Cc1nc(-c2ccc(Cl)cc2)sc1CCNC(=O)c1ccco1,/,/,.,.,/
Cc1ccc(C)c(NC(=O)C2CCCN(S(=O)(=O)c3c(C)noc3/C=C/N(C)C)C2)c1 (configuration not stated),.,.,.,.,36.8
C#CCOCCOCCOCCNc1nc(N2CCN(C(=O)[C@H](C)n3cc(CCCN=C(N)N)nn3)CC2)nc(N2CCN(C(=O)[C@H](CCCCN)n3cc(CCCC)nn3)CC2)n1,/,/,.,.,31
COc1ccc(Cn2ccnc2SCC(=O)Nc2cc(C(F)(F)F)ccc2Cl)cc1,/,/,.,.,/
Cc1ccc(C)c(CN2CCCNC2=O)c1,.,.,.,.,31
C=CCNC(=O)c1ccccc1NC(=O)COc1ccccc1,.,.,.,.,59
C=CCn1c(/N=C/c2ccc(N(C)C)cc2)nc2ccccc21,.,.,/,/,/
COc1cc(/C=C/c2nc(C#N)c(N3CCN(C)CC3)o2)cc(OC)c1OC,/,/,.,.,/
Cc1cc(C)c(NC(=O)CCC(=O)N2Cc3ccccc3Oc3ncccc32)c(C)c1,/,/,/,.,/
Cc1ccccc1CNC(=O)c1cc2cc(S(=O)(=O)N3CCCCC3)ccc2n1C,/,/,.,.,/
O=C(CN1CCc2ccccc2C1)Nc1ccccc1N1CCCCCC1,.,.,.,.,.
Cc1cccc(N2CCN(Cc3nc(-c4ccccc4Cl)oc3C)CC2)n1,.,.,.,.,40
CO/N=C(/CS(=O)(=O)Cc1ccccc1Cl)c1ccc(Cl)cc1Cl,.,.,.,.,43
CCOC(=O)c1ccc(CN2C(=O)c3ccccc3S2(=O)=O)cc1,.,.,.,.,.
N#Cc1ccc(CSc2ccc(S(=O)(=O)N3CCCC3)cn2)cc1,.,.,.,.,30.0
CCOP(=O)(c1ccccc1)c1nc(-c2ccc(F)cc2)oc1N1CCCCC1 (configuration not stated),.,.,.,.,31.7
COc1cc(C2C(=O)N(C3CCCCCC3)CC(=O)N2CCC2=CCCCC2)ccc1OC(C)C (configuration not stated),/,/,.,.,/
CCOC(=O)C(NC(=O)c1ccc(OC)cc1)(Nc1cc(C)on1)C(F)(F)F (configuration not stated),.,.,.,.,.
O=C(c1cccc(Br)c1)N1CCN(C(=O)N2CCOCC2)CC1,.,.,.,.,.
O=C(CN1CCCC1)Nc1ccc(Br)cc1,.,.,.,.,.
Cc1ccc(CN2CCN(CC(=O)NC(C)CCc3ccccc3)C2=O)cc1 (configuration not stated),.,.,.,30,.
O=C(Nc1ccc(Cl)cc1)c1ccc2ncsc2c1,.,?,.,.,40.1
SMILES,D2 PAM-1,D2 ag-1,D2 ag-2,D2 PAM-2,D2 antag
C=CCn1c(-c2ccc(OC)c(OC)c2)n[nH]c1=S,.,.,.,.,.
CCn1cc(S(=O)(=O)c2cc(C)cc(C)c2)c(=O)c2cc(F)c(N3CCC(C)CC3)cc21,/,/,/,.,/
O=C(CN1CCCCCC1)Nc1ccc(Br)cc1,.,.,.,.,77
Cc1ccc(CNc2cc(C)nc3nc(-c4cccc(C)c4)nn23)cc1,/,/,.,.,/
COC(=O)CCCCC(=O)OC,.,.,.,.,36
CCOC(=O)C(=CNCC(=O)OC)C(=O)OCC,.,.,.,.,36
O=C(OCc1nnc(-c2ccc([N+](=O)[O-])cc2)o1)C1CCN(C(=O)c2ccc(F)cc2)CC1,.,.,.,.,34.7
COCCNc1nc(NCC2CCCCC2)c2sc(-c3ccccc3)cc2n1,.,?,/,/,/
Cc1cccc(N2CCN(C(=O)CCS(=O)(=O)c3ccc4c(c3)oc(=O)n4C)CC2)c1C,.,.,.,.,.
CC1=C(C(=O)OCC2CCCO2)C(c2coc3ccc(C)cc3c2=O)C2=C(CCCC2=O)N1 (configuration not stated),.,.,.,31,.
CSCCC(NS(=O)(=O)c1ccccc1F)C(=O)N1CCCCCC1 (configuration not stated),.,.,.,.,43.6
CN(c1ccccc1)c1nc(N)c([N+](=O)[O-])c(N2CCCCCC2)n1,.,.,.,.,.
CNCCCC1c2ccccc2C=Cc2ccccc21,.,.,.,.,74.8
COC(=O)c1ccc(CNC(=O)c2ccc3c(c2)NC(=O)CS3)cc1,.,.,.,.,37
CCOC(=O)c1csc(NC(=O)C(C)(C)C)n1,.,.,.,.,41
O=C(CCCN=C1NS(=O)(=O)c2ccccc21)OCc1cc([N+](=O)[O-])cc2c1OCOC2,.,.,.,.,.
Nc1ccc2nc3c(=O)n(C4CCCCC4)c(=O)[nH]c3nc2c1,.,.,/,.,/
CCc1cccc(C)c1NC(=O)c1cc(S(=O)(=O)N(Cc2ccc(C(=O)OC)cc2)Cc2ccc(OC)c(OC)c2)ccc1F,/,/,.,.,/
CCN(CC)CCNC(=O)C1c2cc(OC)c(OC)cc2C(=O)N(C)C1c1cccs1 (configuration not stated),.,.,.,/,35
COc1ccccc1N1CCN(CC(=O)c2c[nH]c3ccccc23)CC1,.,.,.,.,63
O=C(NCCCN1CCCCC1)c1ccc2c(c1)ncn2C1CCCC1,.,.,.,.,30.1
O=C(NCc1ccco1)c1c[nH]c2ccc(S(=O)(=O)Nc3ccc(F)cc3F)cc2c1=O,/,/,.,.,/
CCN(CC)c1ccc(CN(C(=O)Cc2coc3ccc(C)cc23)C2CCS(=O)(=O)C2)cc1 (configuration not stated),/,/,.,.,/
CC(C)CCOP(=O)(c1ccc(N(C)C)cc1)C(O)c1ccc(Cl)cc1Cl (configuration not stated),.,40,.,.,.
O=C1CCCc2c1[nH]c1ccc(CN3CCCCC3)cc21,.,.,.,.,51
